# Compound activity: PubChem, The Scripps Research Institute Molecular Screening Center
# Rin1 Abl inh: inhibitors of Rin1-Abl protein binding, primary screen, biochemical, TR-FRET | Tyrosine-protein kinase ABL1 (Homo sapiens) + Ras and Rab interactor 1 (Homo sapiens), … | inhibition, % at 7.35 µM | AID 588664, 2011 | 0.4% of 360,000 active; in the data active = inhibition above about 5%, passing the limit was not always enough
# pPAFAH FP inh: pPAFAH enzyme inhibitors, primary screen, biochemical, fluorescence polarization, human; 1.5% of 330,000 active; Platelet-activating factor acetylhydrolase (Homo sapiens), Q13093; recombinant pPAFAH, FP-rhodamine probe fluorescence polarization; inhibition, % at 3.39 µM;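 active = inhibition above the mean inhibition across the screen plus 3 SD, cut at about 25% in these data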;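 note: inhibitors block binding of the rhodamine activity-based probe so polarization drops; 0% = enzyme with DMSO and 100% = wells lacking pPAFAH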
# E coli Lon inh: inhibitors of E. coli Lon protease, primary screen, biochemical, fluorescence polarization; P0A9M0; purified E. coli Lon protease; inhibition, % at 7.94 µM; 0.42% of 360,000 active; AID 602123, 2011; in the data active = inhibition above about 13%, passing the limit was not always enough;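 note: 0% = enzyme with probe and DMSO and 100% = no enzyme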
# PAFAH1B3 inh: PAFAH1B3 enzyme inhibitors, primary screen, biochemical, fluorescence polarization, human | Platelet-activating factor acetylhydrolase IB subunit alpha1 (Homo sapiens), Q15102 | recombinant PAFAH1B3, FP-rhodamine probe | inhibition, % at 3.39 µM | 0.28% of 340,000 active | AID 492972, 2010;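 active = inhibition above the screen-wide average of all tested compounds plus 3 SD, cut at about 25% in these data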;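 note: 0% = enzyme with DMSO only and 100% = wells lacking PAFAH1B3 protein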
# Target sequence (Q15102 whole entry, looked up): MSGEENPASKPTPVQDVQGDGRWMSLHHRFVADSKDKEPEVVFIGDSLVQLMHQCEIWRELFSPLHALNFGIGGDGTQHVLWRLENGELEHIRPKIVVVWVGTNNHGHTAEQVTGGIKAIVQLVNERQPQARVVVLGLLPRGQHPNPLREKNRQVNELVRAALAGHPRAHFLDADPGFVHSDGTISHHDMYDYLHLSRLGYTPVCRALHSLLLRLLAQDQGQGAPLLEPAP
# PAFAH1B2 inh: PAFAH1B2 enzyme inhibitors, primary screen, biochemical, fluorescence polarization, human; AID 492953, 2010; inhibition, % at 3.39 µM; recombinant PAFAH1B2, FP-rhodamine activity probe; 1.2% of 340,000 active;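 active = inhibition above the mean of all tested compounds plus 3 SD, cut at about 24% in these data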;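 note: 0% = enzyme with DMSO and 100% = wells lacking PAFAH1B2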
# Target sequence (P68402 whole entry, looked up): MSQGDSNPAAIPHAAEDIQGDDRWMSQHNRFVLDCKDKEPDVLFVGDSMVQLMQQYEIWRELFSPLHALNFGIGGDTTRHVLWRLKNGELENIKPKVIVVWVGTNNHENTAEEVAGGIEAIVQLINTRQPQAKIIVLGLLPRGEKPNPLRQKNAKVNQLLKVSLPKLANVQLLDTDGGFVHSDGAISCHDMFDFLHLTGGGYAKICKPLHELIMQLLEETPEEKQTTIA
# PAFAH2 FP inh: PAFAH2 enzyme inhibitors, primary screen, biochemical, fluorescence polarization, human; 0.99% of 340,000 active; inhibition, % at 3.39 µM; Platelet-activating factor acetylhydrolase 2, cytoplasmic (Homo sapiens), Q99487; recombinant PAFAH2, FP-rhodamine activity probe;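 active = inhibition above the mean over all tested compounds plus 3 SD, cut at about 30% in these data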;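 note: inhibitors block probe labeling of enzyme so polarization drops; 0% = enzyme with DMSO and 100% = wells lacking PAFAH2 protein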
# pPAFAH confirm: pPAFAH (PLA2G7) enzyme inhibitors, confirmation, biochemical, fluorescence polarization, human; shares compounds with pPAFAH FP inh; 72% of 2,300 active; inhibition, % at 3.39 µM; recombinant pPAFAH, FP-Rh probe fluorescence polarization; AID 463230, 2010;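 active = mean inhibition of the triplicate above the hit cutoff set for the earlier primary screen, cut at about 25% in these data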;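 note: 0% = enzyme with DMSO and 100% = wells lacking pPAFAH enzyme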
# * = called active by the depositor; . = not tested or not shown. Rows were chosen to be rich in hits. Some 3.1% of all compounds tested hit in one or more screens of this group.
SMILES,Rin1 Abl inh,pPAFAH FP inh,E coli Lon inh,PAFAH1B3 inh,PAFAH1B2 inh,PAFAH2 FP inh,pPAFAH confirm
c1ccc(Nc2nc3ccccc3[nH]2)nc1,-4,36*,6,6,3,4,-2
CCc1noc(C)c1C(=O)Nc1ccc(S(=O)(=O)N2CCC(C)CC2)cc1,3,3,-3,5,23,5,.
OCCCCCCNc1ccc(CCO)cc1,2,.,-2,.,.,.,.
O=C(CNc1ccccc1N1CCCC1=O)Nc1cc(C(F)(F)F)ccc1-n1cncn1,5,.,-3,7,-4,8,.
COc1cccc(OCc2cc(/C=N/Nc3ccc(C(=O)O)cc3)ccc2OC)c1,-2,39*,-15,-1,0,15,65*
O=C(/C(=N/N=C/c1ccc(O)c(O)c1O)c1ccccc1)c1ccccc1,12*,80*,17,-14,-11,4,85*
Cc1ccc(S(=O)(=O)N(C)C)cc1NC(=O)CN1C(=O)NC(Cc2ccccc2)C1=O (stereo unspecified),2,42*,-1,-2,2,-3,-3
COC(=O)c1c(NC(=O)/C=C/C(=O)O)sc(C)c1-c1ccc(C)c(C)c1,-3,44*,4,9,3,10,28*
COc1ccc(C(=O)COC(=O)c2ccc(N(C)C)cc2)cc1,-2,6,-2,-1,-2,5,.
CNc1ccccc(-c2ccc3cc4c(cc3n2)OCO4)c1=O,-3,84*,12,2,-3,4,0
Cc1noc(C)c1C(=O)OCC(=O)Nc1cccc(S(=O)(=O)N(C)C)c1,-3,0,-2,1,1,4,.
CCCn1nnc(NC(=S)NC(=O)c2ccccc2OC)n1,6,1,-4,4,4,8,.
Cc1ccc(S(=O)(=O)N2CCN(C(=O)/C=C/c3ccccc3)CC2)cc1C,2,.,-6,5,-2,3,.
CCC(=O)Nc1cc2c3c(c1)CCN3C(=O)CC2,-4,4,1,1,1,1,.
COCCN(CC1CCCN(C2Cc3ccccc3C2)C1)C(=O)CCSC (stereo unspecified),2,2,-7,9,-2,18,.
Cc1ccc(/C=C/C(=O)c2ccccc(=O)c2O)c(C)c1,5,69*,-2,4,-5,21,14
COc1c(Cl)cc(Cl)cc1CNCCO,2,0,2,-3,1,-9,.
COC(=O)N/N=C/c1cn(CCOc2cccc(OC)c2)c2ccccc12,0,23,-3,9,0,1,.
O=c1cc(-c2ccc(O)cc2)oc2c(-c3c(O)cc(O)c4c(=O)cc(-c5ccc(O)cc5)oc34)c(O)cc(O)c12,-4,63*,7,56*,40*,57*,68*
COc1ccc(C2CCCN2CC(O)COc2ccccc2C(C)C)cc1 (stereo unspecified),0,7,2,-3,-3,-5,.
O=C(O)CCN1C(=O)/C(=C\c2cccc(Oc3ccccc3)c2)SC1=S,2,36*,3,9,28*,12,17
O=c1cc(-c2ccc(O)c(-c3c(O)cc(O)c4c(=O)cc(-c5ccc(O)cc5)oc34)c2)oc2cc(O)cc(O)c12,-2,62*,2,54*,36*,38*,71*
CCOCCc1c(O)nc(SCC(=O)N2CCOCC2)[nH]c1=O,2,1,2,6,3,-1,.
CCCCCCCCN1C(=O)[C@H](CC(=O)N2CCN(C(=O)c3ccco3)CC2)C[C@@]2(C(=O)OCC)CCCC=C12,.,.,-1,.,.,.,.
CCCCOc1ccc(-c2cc(C(=O)NNC(=S)NCC)c3ccccc3n2)cc1,1,42*,-3,12,1,0,51*
SMILES,Rin1 Abl inh,pPAFAH FP inh,E coli Lon inh,PAFAH1B3 inh,PAFAH1B2 inh,PAFAH2 FP inh,pPAFAH confirm
COc1ccc(S(=O)(=O)N(C)C[C@H]2Oc3ccc(NC(=O)C4CCCCC4)cc3C(=O)N([C@H](C)CO)C[C@@H]2C)cc1,8,3,-1,3,3,6,.
CCOC(=O)N1CCN(C(=O)c2ccc3nc(N4CCCCC4)sc3c2)CC1,1,4,-4,2,0,-6,.
Cc1ccc(CNC(=O)CS(=O)(=O)Cc2nc(-c3ccc(C)cc3)oc2C)cc1,2,-9,-4,3,-6,0,.
COc1ccc(CNC(=O)CCCn2ccc3cc(S(=O)(=O)N4CCCC4)ccc32)cc1,4,3,-1,5,-1,-2,.
Cc1ccc(NC(=O)c2ccc(Nc3c([N+](=O)[O-])cc([N+](=O)[O-])cc3[N+](=O)[O-])cc2)cc1,-4,52*,-3,27*,14,9,51*
O=C(CSc1n[nH]c(-c2ccccc2)n1)c1ccc(O)c(O)c1,-2,42*,8,20,7,23,68*
O=c1cc2oc3cc(O)c(O)cc3c(-c3ccccc3[N+](=O)[O-])c-2cc1O,65*,88*,3,13,17,57*,83*
CNc1ccc(Br)cc(C(=O)/C=C/c2ccc(OC)cc2)c1=O,7,43*,-11,9,8,16,13
CCC(C)[C@@H](N)C(=O)N/N=C/c1cccc2nccnc12 (stereo partly specified),.,2,.,.,.,.,.
O=C1C(Cl)=C(NCCN2CCOCC2)C(=O)c2ccccc21,-17,4,-2,11,3,0,.
O=S(=O)(Nc1cccc(Cl)c1)c1ccc2oc(=S)[nH]c2c1,0,32*,3,2,12,10,.
C[C@H](CO)N1C[C@H](C)[C@@H](CN(C)Cc2ccccc2)Oc2c(NS(=O)(=O)c3ccccc3)cccc2C1=O,1,-5,0,1,3,0,.
O=C(CCN1C(=O)C2CCCCC2C1=O)N1CCN(S(=O)(=O)c2ccccc2)CC1 (stereo unspecified),0,3,4,6,6,-2,.
Cn1cc(S(=O)(=O)N2CCOCC2)cc1C(=O)O,0,-6,5,4,5,0,.
O=C(c1ccccc1)c1ccc2nc(-c3ccco3)c(-c3ccco3)nc2c1,1,58*,-6,32*,6,31*,43*
O=C1NC(C2CC3C=CC2C3)Nc2ccccc21 (stereo unspecified),-4,.,-6,.,.,.,.
CCN(CC)c1ccc(S(=O)(=O)N2CCCCC2)cc1NC(=O)C1CCC1,-2,5,-7,3,-1,0,.
